# Source: PubChem BioAssay
# In the library only some 0.82% were active in any assay of this set; here they are far more common.
# Cardiac RTF inh: cardiac RTF calcium desensitization; IANBD-labeled cardiac RTF, Ca2+ fluorescence; inhibition, % at 7.15 µM; hit rate 0.12% among 340,000;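 active = inhibition above the mean inhibition of all tested compounds plus 3 SD, cut at about 17% in these data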;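 note: assay run at fixed EC70 calcium of 1.6 mM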
# C-LANA FP: KSHV C-LANA DNA binding inhibition. MBP-C-LANA/FAM-LBS DNA binding, fluorescence polarization. inhibition, % at 9 µM. hit rate 0.078% among 340,000. AID 504423;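 active = highest replicate inhibition at or above 60% at 9 µM, even if other replicates fall short; inactive = all replicates below 60% inhibition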;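 note: 0% = neutral control wells and 100% = 4 µM acridine orange control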
# Keap1 Nrf2 FP: Keap1-Nrf2 (human) interaction inhibition | hit rate 0.15% among 340,000 | Q14145 | Keap1 Kelch-Nrf2 peptide fluorescence polarization, 1536-well | AID 504523 | inhibition, % at 9.4 µM; in the data active = inhibition above about 12%;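 note: human Keap1 Kelch domain with fluorescein labeled Nrf2 9mer peptide probe; 0% = neutral control wells and 100% = peptide positive control; higher means more block of Keap1 binding to Nrf2 peptide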
# E coli Lon inh: inhibits E. coli Lon protease | AID 602123 | inhibition, % at 7.94 µM | P0A9M0 | hit rate 0.42% among 360,000 | purified E. coli Lon protease, fluorescence polarization; in the data active = inhibition above about 13%, passing the limit was not always enough;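 note: 0% = enzyme with probe and DMSO and 100% = no enzyme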
# Target sequence (P0A9M0 whole entry, looked up): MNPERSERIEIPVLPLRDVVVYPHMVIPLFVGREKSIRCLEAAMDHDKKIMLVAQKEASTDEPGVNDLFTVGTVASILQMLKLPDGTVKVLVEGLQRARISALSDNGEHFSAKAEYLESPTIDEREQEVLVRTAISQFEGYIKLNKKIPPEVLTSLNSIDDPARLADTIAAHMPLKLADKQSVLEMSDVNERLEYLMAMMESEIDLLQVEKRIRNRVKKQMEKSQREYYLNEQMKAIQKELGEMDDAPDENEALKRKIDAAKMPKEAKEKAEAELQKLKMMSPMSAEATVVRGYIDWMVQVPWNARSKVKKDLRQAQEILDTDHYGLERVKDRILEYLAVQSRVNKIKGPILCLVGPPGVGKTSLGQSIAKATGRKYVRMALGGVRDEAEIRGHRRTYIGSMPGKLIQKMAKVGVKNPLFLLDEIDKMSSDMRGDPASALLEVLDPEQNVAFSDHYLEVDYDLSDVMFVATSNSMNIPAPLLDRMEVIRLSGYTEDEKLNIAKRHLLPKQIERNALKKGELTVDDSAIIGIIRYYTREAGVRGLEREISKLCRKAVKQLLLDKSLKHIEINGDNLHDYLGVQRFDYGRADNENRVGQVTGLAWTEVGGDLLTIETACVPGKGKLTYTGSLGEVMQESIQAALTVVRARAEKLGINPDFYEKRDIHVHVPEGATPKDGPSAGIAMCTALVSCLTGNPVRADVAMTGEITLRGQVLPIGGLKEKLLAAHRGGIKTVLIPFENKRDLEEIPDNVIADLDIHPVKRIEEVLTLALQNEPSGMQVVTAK
# RTF Ca sens act: increases calcium sensitivity of human cardiac regulated thin filaments; IANBD-labeled TnC RTF fluorescence at EC20 calcium; 0% EC20 calcium, 100% full calcium; hit rate 0.24% among 340,000; AID 493008; activation, % at 7.2 µM; P19429+P45379;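 active = activation above the mean over all tested compounds plus 3 SD, cut at about 30% in these data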;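 note: rise in fluorescence read as greater calcium sensitivity of cardiac thin filaments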
# eLon confirm: confirmation of E. coli Lon protease inhibitors | shares compounds with E coli Lon inh | purified E. coli Lon, fluorescence polarization | inhibition, % at 7.94 µM | hit rate 31% among 1,400 | AID 602230; in the data active = inhibition above about 16%;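 note: 0% = enzyme with probe and DMSO and 100% = no enzyme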
# * = called active by the depositor; / = not tested or not shown; + = active, no number.
SMILES,Cardiac RTF inh,C-LANA FP,Keap1 Nrf2 FP,E coli Lon inh,RTF Ca sens act,eLon confirm
COc1ccc(Cc2nc3ccc(C(=O)N(C)Cc4nccn4C)cc3o2)cc1,/,/,/,-2,/,/
CCN1C(=O)/C(=C\C=C\c2ccccc2[N+](=O)[O-])SC1=S,-5,1,-3,-10,0,/
O=C(Nc1cccc(S(=O)(=O)N2CCCCC2)c1)c1ccc2c(=O)n3c(nc2c1)CCCCC3,1,0,2,25*,3,6
CCCCn1c2nc3ccccc3nc2c2c(=O)n(CCC)cnc21,2,-1,-4,-12,-3,/
CCCC(=O)N1CCC1(C)C(=O)NS(=O)(=O)c1cccs1 (stereo not given),/,/,/,5,/,/
COCCn1nc2cc(C(=O)NCc3cc(C(F)(F)F)cc(C(F)(F)F)c3)ccc2c1OC,-2,1,-8,21*,-1,-8
COC(=O)CN(c1nc(C)c(Br)c(OC)n1)S(=O)(=O)c1ccc(C)cc1,-13,0,-2,-4,7,/
Cc1cc2cc(CNC(=O)c3ccc(S(=O)(=O)N(C)C)cc3)ccc2n1C,-2,1,-3,26*,10,6
C1=C(c2ccc(-c3ccccc3)cc2)Nc2ncnn2C1c1ccco1 (stereo not given),-425,27,6,+,336*,70*
O=C(O)c1ccc(-n2cccc2/C=C2/NC(=O)N(c3cccc(Cl)c3)C2=O)cc1,-1,52,-1,-7,-5,/
O=C(Nc1ccc(F)cc1)Nc1ccc(N2CCCC2)c(S(=O)(=O)Nc2ccccc2Cl)c1,-8,0,0,0,7,/
COc1ccc(-c2ccc(C(=O)N3CCN(C)CC3)c3occc23)c(C)c1,/,/,/,-2,/,/
COCCN1CN(S(=O)(=O)c2ccccc2)c2nc3ccccc3nc21,0,8,1,26*,5,-22
C=CCn1c(=O)[nH]c2nc3cc(N=CN(C)C)c(C)cc3nc2c1=O,-141,23,-1,158*,131*,+
Cn1c2nc(=O)n(-c3ccccc3)c(=O)c-2nc2c1CCCC2,/,/,/,123*,/,77*
CC(C)(C)OC(=O)C[C@@H]1C/C=C\C[C@H](CC(=O)NCCO)C(=O)N2CCC[C@H]2COC1=O,3,2,0,111*,2,-7
CCN1CCN(C(=O)Cn2nc(C)c3sc4ccccc4c3c2=O)CC1,-5,0,-3,21*,-4,1
Cc1c(C(=O)NCc2ccc3c(c2)OCCO3)sc(=O)n1Cc1ccccc1F,/,/,/,2,/,/
CC(OC(=O)c1ccc(S(C)(=O)=O)c([N+](=O)[O-])c1)C(=O)NC1C2CC3CC(C2)CC1C3 (stereo not given),/,/,/,1,/,/
O=C(C1CC(=O)N(c2ccc(F)cc2)C1)N1CCCCC1 (stereo not given),11,-1,-2,-9,-5,/
COc1cccc(/C=C2\SC(=S)N(C(C(=O)O)c3ccccc3)C2=O)c1OC (stereo not given),5,0,-1,-3,-2,/
COc1ccc(C2c3cc(OC)c(OC)cc3CC3C(=O)OCC32)cc1OC (stereo not given),-8,4,4,-3,3,/
O=C1CCCN1CCCNS(=O)(=O)c1ccc(Cl)c(C(=O)N2CCOCC2)c1,-7,-1,-5,-1,-1,/
CCCCC1=CC2=C(c3ccco3)C(=O)C(C)(OC(=O)c3ccc(OC)cc3)C(=O)C2=CN1CCCOC(C)C (stereo not given),-10,0,0,-2,6,/
CCOc1ccc(C(C(=O)NC2CCCCC2)N(C(=O)c2csnn2)C2CC2)cc1 (stereo not given),-1,-1,-3,24*,0,7
SMILES,Cardiac RTF inh,C-LANA FP,Keap1 Nrf2 FP,E coli Lon inh,RTF Ca sens act,eLon confirm
CCCCS(=O)(=O)Nc1ccc(N2CCOCC2)c(S(=O)(=O)N2CCOCC2)c1,-7,0,-2,19*,-2,5
Nc1ccc2c(c1)-c1ccccc1S(=O)(=O)N2,2,9,-2,17*,0,-13
CCCNC(=O)c1ccc2c(=O)c(O)c(-c3cccc(Br)c3)[nH]c2c1,-14,-2,-6,143*,0,135*
CC(C)n1cc(C(=O)c2ccccc2O)cc(C#N)c1=O,11,-1,1,1,3,/
CCCC(=O)N1CCC1(C)C(=O)Nc1cccc(F)c1 (stereo not given),/,/,/,-14,/,/
O=C1C(N2CCOCC2)=Cc2cccc3cccc1c23,/,/,/,186*,/,195*
O=[n+]1c2c(n([O-])c3cc(F)c(N4CCCC4)cc31)CCCC2,-84,39,-18,114*,79*,111*
Cc1cccc(Nc2nc(N)nc(CN3CCN(Cc4ccc5c(c4)OCO5)CC3)n2)c1,-1,0,1,19*,-3,-1
C[C@H]1CN([C@@H](C)CO)S(=O)(=O)c2ccc(Br)cc2O[C@H]1CN(C)C(=O)Cc1ccccn1,/,/,/,-9,/,/
O=C(O)CCCNc1cc(N2CCN(C(=O)c3ccco3)CC2)c2noc3c2c1C(=O)c1ccccc1-3,-32,-20,-195,26*,8,132*
CC(=O)N(C(C)=O)N1C(=O)c2cccc3c(N4CCOCC4)ccc(c23)C1=O,-45,15,-3,39*,25,21*
CCCCNC(=O)c1cc(-c2ccc(OC)cc2)on1,1,-1,3,23*,1,-6
COC(=O)c1ccc2nc(-c3ccco3)c(Cc3ccccc3)n2c1,/,/,/,-10,/,/
Cc1c(C(=O)NCc2ccc3c(c2)cc(C)n3C)cccc1[N+](=O)[O-],-5,0,-3,31*,18,4
CNC(=O)CSc1nc2cccnc2n1-c1ccc(F)cc1,0,-1,0,28*,-1,-11
COc1cc(NC(=O)CSc2nc3c(c(=O)[nH]2)CCCC3)cc(OC)c1OC,-11,1,-5,16*,5,1
CC(=O)c1cccc(NC(=O)C2Cc3c(-c4ccc(Cl)cc4)ccnc3O2)c1 (stereo not given),/,/,/,-3,/,/
O=C(Nc1ccc(Cl)c(Cl)c1)c1ccc(Cn2c(=O)[nH]c3ccsc3c2=O)cc1,-2,0,4,27*,4,15
CCOP(=O)(OCC)C(NC(=O)c1cc([N+](=O)[O-])cc([N+](=O)[O-])c1)C(F)(F)F (stereo not given),-3,0,-4,21*,-2,24*
CC1(C(=O)Nc2cnc3ccccc3c2)CCN1C(=O)c1ccccc1CCc1ccccc1 (stereo not given),/,/,/,-2,/,/
Cc1cccc(C)c1NC(=O)C1c2ccccc2OCC(=O)N1C1CC1 (stereo not given),/,/,/,6,/,/
Cc1cc(C)n(Cc2ccc(C(=O)O)cc2)n1,0,1,-2,-5,-1,/
O=C(C1CCN(S(=O)(=O)c2ccc(Cl)cc2)CC1)N1CCC1,1,/,/,-9,3,/
O=C1NC(=S)/C(=C\c2ccc(-c3ccccc3Cl)o2)S1,-37,15,2,48*,18,20*
